The list is not random: actives were taken first. Their share in the collection is about 0.81%.
TSG101-PTAP inh = blocks PTAP/TSG101 interaction to inhibit HIV-1 budding | Q99816 | Fluorescence polarization, FITC-PTAP peptide / Tsg101 binding | Potency, µM (doses to about 115 µM), inactives show at the top dose activity change, negative = inhibition, actives largely listed as inhibitors | 340,000 tested, under 10 active; active = well fitted inhibition curve with a large enough effect in the main read-out, with a control signal flat, not every such curve was filed as active; inconclusive = small, poorly fitted or top-dose-only effect, or effect the other way, or a change in a side signal; inactive = no such curve, though single readings can be large or run the other way; also: potency is read from the fitted curve at half-maximal effect; % of control where 0% means no effect
Target sequence (Q99816 whole entry, looked up): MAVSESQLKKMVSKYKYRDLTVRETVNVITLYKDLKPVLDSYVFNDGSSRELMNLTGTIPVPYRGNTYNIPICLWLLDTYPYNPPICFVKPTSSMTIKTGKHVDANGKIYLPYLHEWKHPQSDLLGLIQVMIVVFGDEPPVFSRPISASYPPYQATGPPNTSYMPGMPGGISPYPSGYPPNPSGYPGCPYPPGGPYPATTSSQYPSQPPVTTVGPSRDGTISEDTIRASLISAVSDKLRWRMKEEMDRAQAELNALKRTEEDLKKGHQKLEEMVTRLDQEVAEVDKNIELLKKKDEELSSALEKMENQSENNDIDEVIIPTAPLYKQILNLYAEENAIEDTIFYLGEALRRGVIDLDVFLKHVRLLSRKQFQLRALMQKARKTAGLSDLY
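FP read-out: FITC-PTAP peptide, 50 nM final, binding Tsg101 binding domain, 10 uM final; 20 min, r.t.; 10 mM HEPES pH 7.5, 0.15 M NaCl, 0.01% Tween 20, 3 mM EDTA, 0.1 mM TCEP.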
TRPML1 ag = activates the human TRPML1 channel. 410,000 compounds, 0.12% hits. Q9GZU1. TRPML1-expressing cells, Ca2+ dye fluorescence, FDSS. activation, % (no concentration beside the values); in the data active = activation above about 50%; inconclusive = mostly about 30% to 49%; also: 0% is about no effect
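Cells: TRPML1-DL, 1X Tet inducer, ~16 h at 37 degrees C/5% CO2. Dye: ABD Ca8 no-wash + quencher, 45-90 min RT. Read: 10 s baseline, compound add, 110 s agonist phase; 54-4 EC80 (4uM final), 110 s antagonist phase.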
TRHR agonist = TRH receptor (human) agonism. P34981. 360,000 compounds, 0.18% hits. TRHR cells, calcium flux fluo-8, FDSS agonist mode. activation, % at 2 µM; in the data active = activation above about 30%; also: 0% is about no effect
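Steps: seed TRHR cells overnight; add fluo-8 no-wash Ca dye, RT 30 min–1.5 h; record 10 s baseline; pin-transfer compounds; monitor fluorescence 1 cycle/s for the agonist window. Calcium increases flag candidate agonists.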
TRHR enhancer = allosteric enhancers of human TRH receptor | P34981 | TRHR cells, fluo-8 calcium fluorescence, EC20 TRH enhancement | enhancement, % at 2 µM | 360,000 compounds, 0.66% hits | AID 493056; in the data active = enhancement above about 30%; also: 0% is about no effect
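TRHR-expressing cells loaded with fluo-8 calcium dye were read kinetically (ex 480/em 530) during compound addition, then stimulated with an EC20 of TRH (10 nM final). Enhancement of the Gq-mediated intracellular calcium response was scored.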
TRPML1 blocker = blocks the human TRPML1 channel; 390,000 compounds, 0.02% hits; activity change, negative = inhibition, % (concentration not given with the values); Q9GZU1; TRPML1-inducible cells, Ca2+ dye fluorescence, FDSS; active compounds read low; inhibition of EC80 agonist-evoked calcium signal; in the data active = activity change below about -50%; inconclusive = between about -30% and that limit;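 also: stimulus is agonist 54-4 at its EC80 concentration; % is scaled to controls: 0 for no effect and ±100 for the full control effect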
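Tet-induced TRPML1-DL cells loaded with Ca8 no-wash calcium dye were read kinetically on FDSS. Compound addition was followed by EC80 agonist 54-4 (4 uM final); inhibition was read over 110 s.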
An asterisk follows results filed as active; ? = inconclusive; nt = no result shown.

SMILES	TSG101-PTAP inh	TRPML1 ag	TRHR agonist	TRHR enhancer	TRPML1 blocker
Cc1cc(C)cc(Nc2cc(=O)n(C3CCCCC3)c(=O)[nH]2)c1	-1%	0	2	-4	7
Cc1sc2ncn(CC(=O)NCCCC(=O)N3CCN(Cc4ccc5c(c4)OCO5)CC3)c(=O)c2c1C	-4%	0	0	31*	10
CC(C)C(=O)Nc1ccc(/C=C2\C=Cc3ccccc32)cc1	nt	-1	nt	nt	nt
O=C(NCCNC(=O)c1ccc(Br)o1)c1ccc(Br)o1	1%	-1	3	38*	14
Cc1ccc(S(=O)(=O)N2CCN(c3nc(N(C)c4cc(Cl)ccc4O)nc4ccccc34)CC2)cc1	nt	0	nt	nt	nt
CCCCOc1ccc(C(=O)NC(=S)Nc2ccc(CN3CCOCC3)cc2)cc1	3%	0	0	32*	12
CCCCCCCCCCCCCCCCOC(=O)N1CCN(/[N+]([O-])=N/Oc2ccc([N+](=O)[O-])cc2[N+](C)=O)CC1	nt	2	nt	nt	4
COC(=O)CSc1nnc(Cc2ccccc2)n1-c1ccc(C)cc1	-4%	-1	0	-3	8
CC(=O)Nc1cccc(C(=O)/C=C/c2ccc(/C=C/C(=O)c3cccc(NC(C)=O)c3)cc2)c1	nt	nt	1	-3	nt
O=C(c1cnn2c(C(F)F)cc(-c3ccccc3)nc12)N1CCc2ccccc2C1	-5%	58*	0	-10	-3
Cn1c(SCC(=O)NCc2ccco2)nnc1-c1ccc(NC(=O)c2ccccc2)cc1	nt	0	nt	nt	nt
CC(=O)Nc1ccc2sc(C)nc2c1	-3%	2	-1	37*	4
COC(=O)C(C(=O)OC)C(C(C)C)C(C(=O)OC)C(=O)OC	-1%	-1	0	40*	-11
CC(C)C(=O)N1CCN(c2ccccc2NC(=O)COc2ccccc2)CC1	-2%	1	1	-3	17
CCCN1C=CC(=C/C=C(\C#N)C(=O)OCC)C=C1	nt	nt	58*	6	nt
CCCCOC(=O)Nc1ccc2c(C)cc(=O)oc2c1	-5%	0	0	40*	-3
CN(C)C(CNC(=O)c1ccc(-c2ccccc2)cc1)c1ccccc1 (configuration not stated)	1%	0	1	31*	-1
O=[N+]([O-])c1ccc(O/N=[N+](\[O-])N2CCN(c3ncccn3)CC2)c([N+](=O)[O-])c1	nt	1	nt	nt	12
Cc1ccc(S(=O)(=O)c2cc3cc(C(=O)Nc4ccc(C)cc4C)ccc3oc2=O)cc1	nt	1	0	31*	-1
CC1=C(C(=O)OCc2ccc3nsnc3c2)N2C(=O)[C@@H](NC(=O)OCc3ccc4nsnc4c3)[C@H]2SC1	nt	3	nt	nt	nt
COc1ccc(C2=NN(c3ccc(C=O)cc3)C(c3ccccc3)C2)cc1 (configuration not stated)	3%	2	1	-2	39
CCN(CC)c1ccc(/C=C/c2nccc3ccccc23)cc1	nt	64*	nt	nt	nt
CNCc1ccccc1Sc1cc(O)ccc1O	-1%	0	0	3	2
COc1cc(/C=C(\C#N)c2nn(CCO)c(N)c2C#N)cc(OC)c1OC	-1%	1	0	33*	5
Cc1ccnc2ccc([N+](=O)[O-])cc12	nt	-1	nt	nt	nt
SMILES	TSG101-PTAP inh	TRPML1 ag	TRHR agonist	TRHR enhancer	TRPML1 blocker
Cc1ccc(CNCC(O)(c2ccccc2)c2ccc(Cl)cc2)cc1 (configuration not stated)	1%	2	1	0	-9
Cc1ccccc1Nc1nc(N)nc(-c2oc3ccccc3c2C)n1	-1%	1	-1	35*	-6
Clc1ccc(/C=C/c2ccc3ccccc3n2)cc1Cl	nt	0	nt	nt	nt
COc1ccc(-c2nc3ccc(NC(C)=O)cc3c(=O)n2Cc2cccc(Cl)c2)cc1COc1ccc(NC(C)=O)cc1	nt	1	nt	nt	nt
C/C(=N\NC(=O)CCCNc1ccccc1)c1ccncc1	-3%	0	1	1	-3
Cn1nnnc1Sc1ncnc2scc(-c3ccccc3C#N)c12	nt	nt	0	7	nt
CC(=O)Nc1ccc(/C=N/N2C(=O)NC(C)(c3ccc(OC(F)F)cc3)C2=O)cc1 (configuration not stated)	0%	50*	8	-8	-3
O=C(CSCc1ccccc1)N=Nc1c(O)[nH]c2ccccc12	-5%	6	-1	1	3
Cc1sc2ccccc2[n+]1C	nt	2	nt	nt	nt
Cc1ccc(C(=O)Nc2cccc(N3C(=O)C4CCC(C)CC4C3=O)c2)cc1 (configuration not stated)	-8%	2	0	33*	22
CCOc1ccc(S(=O)(=O)N2CCN(S(=O)(=O)c3ccc(C(C)=O)cc3)CC2)cc1	1%	0	-1	-6	-9
CCOC(=O)C1=C(C)NC(=O)NC1c1ccc2c(c1)OCO2 (configuration not stated)	-3%	0	-2	-2	3
CC(=O)c1cccc(NC(=O)Nc2nc(C)cc(C)n2)c1	5%	0	-1	33*	4
Cc1ccc(S(=O)(=O)Nc2cc(C(F)(F)F)ccc2N2CCOCC2)c(C)c1	-2%	64*	1	3	1
COc1cc(/C=C2\SC(=O)N(CC(=O)Nc3ccccc3F)C2=O)cc(Cl)c1O	1%	?	101*	11	5
O=C(NC1CCCN(Cc2ccc(Cl)cc2)C1)c1ccnc(Cl)c1 (configuration not stated)	-4%	0	-2	32*	17
O=C(COc1ncnc2cc(Cl)ccc12)c1ccccc1	-6%	1	0	8	3
CCOC(=O)[C@@H](C)N(C(=O)OC(C)(C)C)S(=O)(=O)N(Cc1ccccc1)[C@@H](C(=O)OC)C(C)C	nt	57*	nt	nt	nt
CCCN1CCC(=O)N(CCC#N)CC1	nt	0	nt	nt	nt
C/C(=N\NC(N)=O)C1(C)CCCCC1	-5%	0	0	35*	2
N#Cc1c(Cl)cccc1Oc1ccc([S+](=O)([O-])N2CCN([S+](=O)([O-])c3c(F)cccc3F)CC2)cc1	nt	nt	0	2	nt
CCOc1ccc(NS(=O)(=O)c2ccc(NC(=S)NC(=O)CC(C)C)cc2)cc1	0%	7	4	32*	-1
CCCCn1nc(-c2ccccc2)c2nc3ccccc3nc21	nt	nt	22	-1	nt
COc1ccccc1NC(=O)Cn1c(=O)n(Cc2ccco2)c(=O)c2cccnc21	nt	0	0	-3	-1
COc1cc(/C=C(\C#N)c2nc3c(s2)CCCC3)ccc1O	nt	nt	40*	4	nt
CC(=O)Nc1cccc(C(=O)/C=C/c2ccc(N(C)C)cc2)c1	?	72*	153*	1	?
CC1CCC(N2CC(=O)N(C3CCCCC3)C(c3ccc(F)cc3)C2=O)CC1 (configuration not stated)	nt	2	2	4	5

Bioassay records: PubChem, National Center for Advancing Translational Sciences (NCATS)
